Reference: PubChem BioAssay (NCATS)
A number with no mark means an inactive call. Inconclusive results are not listed. Calls of active or inactive are those of the source. Unless noted, calls come from the whole dose curve; as a rule, active = well fitted curve in the direction sought with a large enough effect; inconclusive = small, poorly fitted or top-dose-only effect, or another doubt; inactive = no such curve, though single readings can be large; an effect the other way counts as inactive or inconclusive.

What was measured:
[1] = target: Lysosomal acid glucosylceramidase (Homo sapiens) (UniProt P04062); experiment: Glucocerebrosidase-p2 (AID 348; in the data active = potency below about 10 µM; note: potency is the fitted concentration of half-maximal effect); conditions: purified GBA, blue fluorogenic substrate, 40 min
In short: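 Compounds titrated from 0.6 nM upwards against 0.2 nM enzyme in pH 5.9 citric acid/KH2PO4, taurocholate, tween-20; blue fluorogenic substrate 80 uM, 40 min room temperature, stopped and read Ex 365/Em 440 for AC50.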

[2] = AP1 Signaling Pathway (AID 357; active = well fitted curve in either direction with a large enough effect, not every such curve was filed as active;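 note: ME-180 reporter cells stimulated with EGF at its EC50 level; % is set by controls: 0 for no effect and ±100 for the full control effect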); conditions: ME-180 AP-1-bla reporter, EGF-induced, beta-lactamase ratio, 5 h; at 7.69 µM (top of the series) unless noted
In short: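 AP-1-bla ME-180 cells, Opti-MEM + 0.5% dialyzed FBS, plated overnight 37 °C. Cpd titration + EC50 EGF, 5 h 37 °C. CCF4 2.5 h RT; ex 405, em 460/530 ratio → %activity, AC50.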

[3] = target: Cytochrome P450 1A2 (Homo sapiens) (UniProt P05177); experiment: p450-cyp1a2 (AID 410; calls by dose curve; note: potency is the fitted concentration of half-maximal effect); conditions: recombinant CYP1A2, luciferin-ME demethylation, luminescence; series mostly up to 57 µM
In short: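 Human CYP1A2 (20nM) demethylated Luciferin-ME at its Km (100uM) in 100mM KPO4. After 10 min compound preincubation, NADPH regeneration ran the reaction 60 min at room temperature. Luciferin was read by luminescence, normalized to 57 uM furafylline.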

[4] = Stat Signaling Pathway (AID 446; active = well fitted curve in either direction with a large enough effect, not every such curve was filed as active;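 note: ME-180 cervical cancer cells given 40 pM IL-6 alongside compound; SIE-controlled beta-lactamase reporter measured as 460/530 nm FRET emission ratio; % is set by controls: 0 for no effect and ±100 for the full control effect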); conditions: ME-180 SIE beta-lactamase reporter, IL-6 stimulated, 5 h; at 7.69 µM (top of the series) unless noted
In short: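 ME-180 cells carrying a SIE-driven beta-lactamase reporter are stimulated with 40 pM IL-6 for 5 h at 37C in the presence of compound. The 460/530 nm FRET substrate ratio is read after 2.5 h at RT. Data are normalised to 300 pM IL-6 and to 125 nM JAK inhibitor controls.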

[5] = target: Glucocorticoid receptor (Homo sapiens) (UniProt P04150); experiment: GR-GFP Redistribution (AID 450;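 active = compounds whose dose series gives a full or clear partial fitted curve of increased nuclear translocation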; note: potency is the fitted concentration of half-maximal effect); conditions: U2OS GR-GFP nuclear translocation, laser cytometry, 2 h
[6] = target: Glucocorticoid receptor (Homo sapiens) (UniProt P04150); experiment: GR-EFC Redistribution (AID 451; calls by dose curve; note: potency is the fitted concentration of half-maximal effect); conditions: CHO-K1 GR-EFC translocation, beta-gal luminescence, 2 h
In short: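 Translocation of GR-ED fusion to nuclear EA restores b-gal, read by luminescence after 1 h room-temperature detection. Engineered CHO-K1 biosensor cells, 1,000/well, exposed 2 h at 37 C to titrations up to 46 uM final.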

[7] = target: Mitogen-activated protein kinase 10 (Mus musculus) (UniProt Q61831); experiment: JNK3 AlphaScreen Assay (AID 530; active = well fitted curve in either direction with a large enough effect, not every such curve was filed as active;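 note: kinase came from lysate of stimulated human HepG2 cells; signal reports phosphorylation of biotinylated GST-cJun 1-79 at Ser73 with 10 µM ATP; % is set by controls: 0 for no effect and ±100 for the full control effect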); conditions: JNK3 lysate, c-Jun phosphorylation; series mostly up to 57.1 µM
In short: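 Room-temperature AlphaScreen kinase assay; pre-activated HepG2 lysate as JNK3 source, biotin-GST-cJun(1-79) substrate, 10 uM ATP, compound 15 min preincubation.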

[8] = target: 3',5'-cyclic-AMP phosphodiesterase 4B (Homo sapiens) (UniProt Q07343); experiment: qHTS Assay for Inhibitors of PDE-IV (AID 607; active = well fitted activation curve with a large enough effect in the main read-out, with a control signal flat, not every such curve was filed as active; note: % of control where 0% means no effect); conditions: HEK293 ACTOne CNG channel cells, membrane potential fluorescence; series mostly up to 22.9 µM
In short: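 HEK293 ACTOne cells with CNG channel (1000/well), endogenous PDE4; membrane potential dye, compounds up to 22.9 uM final. Fluorescence Ex 535/Em 590; RO 20-1724 (100 uM final) as reference.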

[9] = target: Cytochrome P450 3A4 (Homo sapiens) (UniProt P08684); experiment: qHTS Assay for Activators of Cytochrome P450 3A4 (AID 885); conditions: recombinant CYP3A4, Luciferin-PPXE luminescence, 60 min; series mostly up to 57.1 µM; note: nearly all actives have a fitted effect of over 65% in size
In short: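 Human CYP3A4 (20 nM) with Luciferin-PPXE at 25 uM (its KM) in 200 mM KPO4; 10 min compound preincubation, then NADPH regeneration and 60 min reaction at RT. Luciferin read by luminescence; normalized to 57 uM ketoconazole full inhibition.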

[10] = target: Dual specificity protein kinase CLK4 (Homo sapiens) (UniProt Q9HAZ1); experiment: qHTS Assay for Inhibitors of CDC-like Kinase 4 (Kinase-Glo Assay) (AID 1770); conditions: recombinant Clk4, Kinase-Glo ATP depletion luminescence; series mostly up to 66.7 µM; note: nearly all actives have a fitted effect of over 65% in size; note: potency is the fitted concentration of half-maximal effect
In short: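 Substrate mix (RS peptide 100 uM, ATP 1 uM) dispensed, compound pinned in, then Clk4 added to 25 nM final. Incubated 4.5 h at RT; Kinase-Glo reagent added, luminescence read after 5 min.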

[11] = target: Dual specificity protein kinase CLK4 (Homo sapiens) (UniProt Q9HAZ1); experiment: qHTS Assay for Inhibitors of CDC-like Kinase 4 (ADP-Glo Assay) (AID 1771); conditions: recombinant CLK4, ADP-Glo luminescence; series mostly up to 80 µM; note: nearly all actives have a fitted effect of over 70% in size; note: potency is the fitted concentration of half-maximal effect
In short: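 Clk4 (25 nM) was incubated 1 hr at room temperature with 100 uM RS repeat peptide and 1 uM ATP in buffer with 2 mM MgCl2, 0.5 mM EGTA, 2.5 mM DTT. ADP formed was quantified by ADP-Glo luminescence.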

[12] = target: Ubiquitin carboxyl-terminal hydrolase 1 (Homo sapiens) (UniProt O94782); experiment: Inhibitors of USP1/UAF1: Pilot qHTS (AID 504865); conditions: purified USP1/UAF1, Ub-rhodamine cleavage fluorescence; series mostly up to 54.9 µM;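 note: rhodamine fluorescence freed from ubiquitin-rhodamine substrate followed over time; top concentration of the series differs between compounds; % is set by controls: 0 for no effect and ±100 for the full control effect; nearly all actives have a fitted effect of over 35% in size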
In short: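 In 50mM HEPES pH 7.8 containing 0.5mM EDTA, 1mM TCEP, 0.1 mg/ml BSA and 0.01% Tween-20, 1nM USP1/UAF1 is exposed to compound for 15 min, then Ub-Rho (150nM final) is added and fluorescence is read over time.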

[13] = Primary qHTS for small molecule stabilizers of the endoplasmic reticulum resident proteome: Secreted ER Calcium Modulated Protein (SERCaMP) assay (AID 1508630); conditions: SH-SY5Y GLuc-SERCaMP (Gaussia luciferase released on ER calcium loss) secretion, thapsigargin, luminescence; series mostly up to 38.4 µM; note: % is set by controls: 0 for no effect and ±100 for the full control effect
In short: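 GLuc-SERCaMP-expressing SH-SY5Y cells, pretreated 16 h with compound, are challenged with thapsigargin to empty ER calcium stores; after 4 h, coelenterazine is added directly to the medium and luminescence is imaged.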

[14] = NFAT Signaling Pathway (AID 444; active = well fitted curve in either direction with a large enough effect, not every such curve was filed as active); conditions: Jurkat NFAT-bla M1, carbachol, beta-lactamase ratio, 5 h; at 7.69 µM (top of the series) unless noted
In short: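 Read-out: CCF4 FRET ratio (460 nm/530 nm) after 1 h RT dye loading, used for %activity and AC50 from titration series. Cells: Jurkat NFAT-β-lactamase/M1 line, treated with compound plus 1 uM carbachol for 5 h, 37 °C.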

[15] = qHTS Assay for Identification of Small Molecule Agonists for Hypoxia Response Element Signaling Pathway (AID 914; active = well fitted activation curve with a large enough effect in the signal ratio, with a control signal flat, not every such curve was filed as active; the % refers to the signal ratio; note: % of control where 0% means no effect); conditions: ME-180 (cervical carcinoma) HRE-bla reporter, beta-lactamase ratio, CoCl2, 17 h; activation: hits give high values
In short: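 In Opti-MEM containing 0.5% dialyzed FBS and 10 mM HEPES, ME-180 HRE-bla cells received a compound titration and EC50 CoCl2. They were incubated 17 hours, then CCF4-loaded 2.5 hours at room temperature before ratio reading.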

[16] = target: Cytochrome P450 3A4 (Homo sapiens) (UniProt P08684); experiment: qHTS Assay for Inhibitors and Substrates of Cytochrome P450 3A4 (AID 884); conditions: recombinant CYP3A4, Luciferin-PPXE luminescence; series mostly up to 57.1 µM; note: potency is the fitted concentration of half-maximal effect; nearly all actives have a fitted effect of over 50% in size
In short: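 20 nM human CYP3A4 with 25 uM Luciferin-PPXE (at KM) in 200 mM KPO4, preincubated 10 min with compound; NADPH regeneration started a 60 min RT reaction. Luciferin detected by luminescence, normalized to 57 uM ketoconazole as full inhibition.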

[17] = target: Dual specificity protein kinase CLK4 (Homo sapiens) (UniProt Q9HAZ1); experiment: qHTS Assay for Inhibitors of CDC-like Kinase 4 (ADP-FP Assay) (AID 1795); conditions: Transcreener ADP fluorescence polarization; series mostly up to 50 µM;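 note: recombinant human CLK4 phosphorylating RS repeat peptide at 1 µM ATP; % is set by controls: 0 for no effect and ±100 for the full control effect; nearly all actives have a fitted effect of over 60% in size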
In short: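 Clk4 6.25 nM; RS peptide 100 uM; ATP 1 uM; 25 mM Tris pH 7.5, 10 mM MgCl2; 1 h reaction. ADP detected via antibody/orange tracer FP displacement; TG003 positive control.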

Lysosomal acid glucosylceramidase (Homo sapiens), sequence (P04062 whole entry, looked up): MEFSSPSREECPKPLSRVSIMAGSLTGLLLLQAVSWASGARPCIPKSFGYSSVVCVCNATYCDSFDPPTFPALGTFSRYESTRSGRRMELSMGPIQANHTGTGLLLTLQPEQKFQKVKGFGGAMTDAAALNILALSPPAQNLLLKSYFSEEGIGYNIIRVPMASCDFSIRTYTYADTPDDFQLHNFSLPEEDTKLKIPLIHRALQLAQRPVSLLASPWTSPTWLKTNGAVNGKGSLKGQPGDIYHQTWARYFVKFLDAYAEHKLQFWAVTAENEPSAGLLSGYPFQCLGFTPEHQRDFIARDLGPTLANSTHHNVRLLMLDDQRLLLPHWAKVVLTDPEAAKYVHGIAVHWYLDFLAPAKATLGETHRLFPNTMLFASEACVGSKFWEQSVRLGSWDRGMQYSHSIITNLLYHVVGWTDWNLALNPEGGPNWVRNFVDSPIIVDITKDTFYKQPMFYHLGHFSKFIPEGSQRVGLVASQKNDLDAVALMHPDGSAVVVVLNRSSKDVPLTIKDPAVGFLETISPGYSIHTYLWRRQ
3',5'-cyclic-AMP phosphodiesterase 4B (Homo sapiens), sequence (Q07343 whole entry, looked up): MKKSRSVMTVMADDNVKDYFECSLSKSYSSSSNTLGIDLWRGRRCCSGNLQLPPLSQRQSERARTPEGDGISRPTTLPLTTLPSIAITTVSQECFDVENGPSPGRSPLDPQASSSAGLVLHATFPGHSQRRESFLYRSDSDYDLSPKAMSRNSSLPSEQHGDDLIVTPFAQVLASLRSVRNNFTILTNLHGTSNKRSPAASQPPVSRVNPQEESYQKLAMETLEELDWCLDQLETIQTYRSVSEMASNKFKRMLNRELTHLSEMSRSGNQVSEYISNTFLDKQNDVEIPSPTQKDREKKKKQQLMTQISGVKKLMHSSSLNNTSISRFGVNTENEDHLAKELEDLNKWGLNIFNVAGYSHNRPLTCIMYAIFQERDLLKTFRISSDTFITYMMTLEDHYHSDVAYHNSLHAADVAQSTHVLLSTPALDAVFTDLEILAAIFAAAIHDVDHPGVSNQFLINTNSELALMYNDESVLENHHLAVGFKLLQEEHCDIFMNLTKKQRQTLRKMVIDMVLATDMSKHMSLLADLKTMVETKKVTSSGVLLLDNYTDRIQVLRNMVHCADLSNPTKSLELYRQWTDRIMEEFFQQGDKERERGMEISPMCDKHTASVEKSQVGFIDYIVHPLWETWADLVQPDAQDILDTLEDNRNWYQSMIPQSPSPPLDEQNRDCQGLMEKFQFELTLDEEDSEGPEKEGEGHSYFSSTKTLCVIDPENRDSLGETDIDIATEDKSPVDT
Cytochrome P450 1A2 (Homo sapiens), sequence (P05177 whole entry, looked up): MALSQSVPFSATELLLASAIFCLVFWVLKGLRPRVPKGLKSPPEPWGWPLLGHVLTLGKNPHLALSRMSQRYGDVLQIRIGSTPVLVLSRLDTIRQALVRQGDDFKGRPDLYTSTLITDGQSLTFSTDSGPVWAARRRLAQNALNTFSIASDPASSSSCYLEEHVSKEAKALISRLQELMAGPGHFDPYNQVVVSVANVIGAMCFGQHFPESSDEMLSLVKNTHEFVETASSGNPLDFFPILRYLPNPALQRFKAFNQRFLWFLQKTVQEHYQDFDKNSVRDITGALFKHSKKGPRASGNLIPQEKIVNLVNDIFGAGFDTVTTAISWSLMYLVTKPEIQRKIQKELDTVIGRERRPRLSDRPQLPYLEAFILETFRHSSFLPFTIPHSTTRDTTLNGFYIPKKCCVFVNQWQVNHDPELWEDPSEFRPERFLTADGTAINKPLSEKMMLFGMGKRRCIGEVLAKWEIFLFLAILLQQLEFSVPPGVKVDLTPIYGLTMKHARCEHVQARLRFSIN
Ubiquitin carboxyl-terminal hydrolase 1 (Homo sapiens), sequence (O94782 whole entry, looked up): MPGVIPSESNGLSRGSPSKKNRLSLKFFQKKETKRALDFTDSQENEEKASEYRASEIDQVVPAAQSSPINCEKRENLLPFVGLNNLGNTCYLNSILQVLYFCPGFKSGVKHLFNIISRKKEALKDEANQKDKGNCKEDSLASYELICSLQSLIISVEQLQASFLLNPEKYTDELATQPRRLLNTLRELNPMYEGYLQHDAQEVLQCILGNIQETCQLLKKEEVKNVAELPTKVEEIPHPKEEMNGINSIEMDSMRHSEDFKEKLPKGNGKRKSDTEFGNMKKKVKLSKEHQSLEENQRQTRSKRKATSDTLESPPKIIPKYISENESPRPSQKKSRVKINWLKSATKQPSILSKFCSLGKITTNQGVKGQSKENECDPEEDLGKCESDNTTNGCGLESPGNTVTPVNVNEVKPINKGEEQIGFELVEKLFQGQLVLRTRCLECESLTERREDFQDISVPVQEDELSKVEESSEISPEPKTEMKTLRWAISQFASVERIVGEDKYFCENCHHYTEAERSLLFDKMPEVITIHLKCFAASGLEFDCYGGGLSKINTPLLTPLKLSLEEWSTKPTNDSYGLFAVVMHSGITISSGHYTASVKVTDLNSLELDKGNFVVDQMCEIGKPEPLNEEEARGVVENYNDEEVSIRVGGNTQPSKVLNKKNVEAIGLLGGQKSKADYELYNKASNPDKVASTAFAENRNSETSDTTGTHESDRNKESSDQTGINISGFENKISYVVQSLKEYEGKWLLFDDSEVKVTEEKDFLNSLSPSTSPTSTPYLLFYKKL
Cytochrome P450 3A4 (Homo sapiens), sequence (P08684 whole entry, looked up): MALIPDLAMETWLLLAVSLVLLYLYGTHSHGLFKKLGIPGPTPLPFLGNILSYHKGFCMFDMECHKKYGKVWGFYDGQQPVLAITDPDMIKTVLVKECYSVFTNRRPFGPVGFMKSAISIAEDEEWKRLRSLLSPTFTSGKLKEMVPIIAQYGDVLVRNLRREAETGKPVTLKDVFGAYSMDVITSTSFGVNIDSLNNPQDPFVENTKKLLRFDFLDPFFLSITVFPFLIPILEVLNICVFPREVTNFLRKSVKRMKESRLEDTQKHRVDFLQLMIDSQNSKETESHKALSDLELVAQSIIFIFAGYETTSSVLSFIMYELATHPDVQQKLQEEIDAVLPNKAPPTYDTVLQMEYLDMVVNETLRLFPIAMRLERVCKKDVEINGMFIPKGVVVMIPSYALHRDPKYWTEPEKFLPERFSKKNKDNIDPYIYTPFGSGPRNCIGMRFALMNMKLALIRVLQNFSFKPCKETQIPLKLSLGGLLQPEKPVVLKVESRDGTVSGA
Glucocorticoid receptor (Homo sapiens), sequence (P04150 whole entry, looked up, the tested form may be a part): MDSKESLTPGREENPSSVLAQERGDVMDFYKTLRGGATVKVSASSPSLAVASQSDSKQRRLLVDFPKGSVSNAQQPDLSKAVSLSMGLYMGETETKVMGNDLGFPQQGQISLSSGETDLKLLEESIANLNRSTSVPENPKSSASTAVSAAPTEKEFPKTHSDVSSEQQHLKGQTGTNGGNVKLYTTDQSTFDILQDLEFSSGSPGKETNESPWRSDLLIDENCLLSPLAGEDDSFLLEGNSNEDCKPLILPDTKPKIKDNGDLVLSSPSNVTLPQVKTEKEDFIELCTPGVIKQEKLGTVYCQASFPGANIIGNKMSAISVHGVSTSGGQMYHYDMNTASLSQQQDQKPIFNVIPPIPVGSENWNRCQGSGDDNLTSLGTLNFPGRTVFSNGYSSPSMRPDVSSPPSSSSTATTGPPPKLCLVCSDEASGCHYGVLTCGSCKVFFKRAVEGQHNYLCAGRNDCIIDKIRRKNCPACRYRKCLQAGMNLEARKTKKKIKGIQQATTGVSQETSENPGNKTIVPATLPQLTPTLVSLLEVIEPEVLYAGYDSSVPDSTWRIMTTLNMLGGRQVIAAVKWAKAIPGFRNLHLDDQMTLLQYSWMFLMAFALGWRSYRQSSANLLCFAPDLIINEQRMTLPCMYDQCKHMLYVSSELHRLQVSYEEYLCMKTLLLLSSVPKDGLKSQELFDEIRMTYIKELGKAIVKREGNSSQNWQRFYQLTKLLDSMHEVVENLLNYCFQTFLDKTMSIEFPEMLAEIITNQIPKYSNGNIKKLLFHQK
Dual specificity protein kinase CLK4 (Homo sapiens), sequence (Q9HAZ1 whole entry, looked up): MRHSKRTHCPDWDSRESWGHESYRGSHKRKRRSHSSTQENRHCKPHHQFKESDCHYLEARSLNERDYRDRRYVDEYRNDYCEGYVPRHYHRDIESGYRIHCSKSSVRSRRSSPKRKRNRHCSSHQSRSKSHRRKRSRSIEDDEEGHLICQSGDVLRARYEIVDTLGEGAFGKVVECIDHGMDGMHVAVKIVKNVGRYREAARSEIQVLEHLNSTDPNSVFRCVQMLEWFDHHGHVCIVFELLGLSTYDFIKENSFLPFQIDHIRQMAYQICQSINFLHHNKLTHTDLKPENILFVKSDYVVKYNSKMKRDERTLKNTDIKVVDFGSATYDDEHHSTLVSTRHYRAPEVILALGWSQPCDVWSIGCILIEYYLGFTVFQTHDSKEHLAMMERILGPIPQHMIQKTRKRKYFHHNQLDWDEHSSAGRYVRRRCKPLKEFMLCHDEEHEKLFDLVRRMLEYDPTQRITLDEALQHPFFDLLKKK

SMILES | Potency [1] [µM] | activity change, negative = inhibition [2] [%] | Potency [3] | activity, negative = inhibition [4] [%] | Potency [5] [µM] | Potency [6] [µM] | Potency [7] | Potency [8] | Potency [9] | Potency [10] | Potency [11] | Potency [12] | outcome [13] | activity change, negative = inhibition [14] [%] | activation [15] [%] | Potency [16] | Potency [17]
CC(=O)NCCNc1ncnc2ccc(-c3ccccc3C#N)cc12 | > 11.4 | -5.09 | 3.98 µM (active) | 6.69 | > 46 | > 46 | inactive | inactive | inactive | 14.1 µM (active) | 14.1 µM (active) | inactive | inactive | – | – | – | –
FC(F)(F)c1ccccc1-c1nc(-n2ccnc2)c2ccccc2n1 | > 11.4 | 9.46 | – | -3.35 | > 46 | > 46 | inactive | inactive | – | 15.8 µM (active) | 17.8 µM (active) | inactive | inactive | 3.74 | 2.67 | – | –
CN(C)c1ncc2nc(CCc3ccccc3)c(=O)n(C3CC3)c2n1 | > 11.4 | 1.45 | 3.16 µM (active) | -4.87 | > 9.22 | > 46 | inactive | – | inactive | inactive | inactive | inactive | inactive | – | – | – | –
FC(F)(F)c1ccccc1-c1nccc(-n2ccnc2)n1 | > 11.4 | -7.77 | – | 0.859 | > 46 | > 46 | inactive | – | – | 15.8 µM (active) | 25.1 µM (active) | inactive | inactive | 2.35 | – | – | –
O=c1cnc2cnc(Oc3cccc(Cl)c3)nc2n1CCc1ccccc1 | > 11.4 | – | – | -20.1 | > 9.22 | > 46 | inactive | inactive | – | 2.24 µM (active) | 3.55 µM (active) | inactive | inactive | – | – | – | –
COc1cccc(Cn2c(=O)c(-c3ccccc3)nc3cncnc32)c1 | > 11.4 | -16.5 | – | -11.9 | > 9.22 | > 46 | inactive | inactive | – | inactive | inactive | inactive | inactive | -5.39 | – | – | –
N#Cc1cccc(-c2nccc(NCc3cccnc3)n2)c1 | > 11.4 | – | 0.251 µM (active) | 0.752 | > 46 | > 46 | inactive | – | inactive | 14.1 µM (active) | 14.1 µM (active) | inactive | inactive | 16.5 | – | 0.794 µM (active) | –
Clc1ccccc1-c1cc(NCCN2CCOCC2)ncn1 | > 11.4 | 1.17 | 31.6 µM (active) | 2.93 | > 46 | > 46 | inactive | inactive | – | inactive | – | inactive | inactive | -9.62 | – | – | inactive
